From PubChem BioAssay (NCI)
The panel holds about 83,000 compounds, 20% with a hit somewhere; the sample as a whole holds those more often.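 48-hour exposure, single concentration, 96-well plates; percent growth endpoint where 0 means no net growth. Active: below 10.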 A number with no mark means an inactive call. Calls of active or inactive are those of the source.

Tests used:
Experiment in all cases: NCI-60 one-dose screen, 48 h (100 = growth as untreated, 0 = no growth, -100 = all killed)
[1] = test system: NCI-H23 lung; conditions: 10 µM unless noted
[2] = test system: NCI-H226 lung; conditions: 10 µM unless noted
[3] = test system: NCI-H322M lung; conditions: 10 µM unless noted
[4] = test system: HOP-62 NSCLC; conditions: 10 µM unless noted
[5] = test system: NCI-H460 lung; conditions: 10 µM unless noted
[6] = test system: HOP-92 NSCLC; conditions: 10 µM unless noted
[7] = test system: NCI-H522 lung; conditions: 10 µM unless noted
[8] = test system: A549/ATCC NSCLC; conditions: 10 µM unless noted
[9] = test system: 786-0 renal; conditions: 10 µM unless noted
[10] = test system: COLO 205 colon; conditions: 10 µM unless noted
[11] = test system: DU-145 prostate; conditions: 10 µM unless noted
[12] = test system: K-562 leukemia; conditions: 10 µM unless noted
[13] = test system: MALME-3M melanoma; conditions: 10 µM unless noted
[14] = test system: MDA-MB-231 breast; conditions: 10 µM unless noted
[15] = test system: RXF 393 renal; conditions: 10 µM unless noted
[16] = test system: SF-268 CNS; conditions: 10 µM unless noted
[17] = test system: SF-295 CNS; conditions: 10 µM unless noted
[18] = test system: SF-539 CNS; conditions: 10 µM unless noted
[19] = test system: UACC-257 melanoma; conditions: 10 µM
[20] = test system: M14 melanoma; conditions: 10 µM unless noted

SMILES | growth [1] | growth [2] | growth [3] | growth [4] | growth [5] | growth [6] | growth [7] | growth [8] | growth [9] | growth [10] | growth [11] | growth [12] | growth [13] | growth [14] | growth [15] | growth [16] | growth [17] | growth [18] | growth [19] | growth [20]
O=C(c1ccccc1)C(Cl)C(Cl)c1ccccc1 (stereo not drawn) | 86.7% | 7.49% (active) | 106% | 110% | 93.7% | 75.7% | -83.5% (active) | 92.7% | -17.8% (active) | -40.2% (active) | 45.7% | -1.74% (active) | 4.33% (active) | 25.8% | 17.2% | 82.5% | 104% | 31% | – | –
COc1cccc(/C=C/c2c(C(=O)O)cccc2[N+](=O)[O-])c1OC | 104% | 99.5% | 107% | 95.5% | 104% | 89.1% | 113% | 103% | 99.1% | 100% | 102% | 90.4% | 94.8% | 107% | 108% | 95.8% | 91.6% | 104% | 101% | 103%
O=C(Nc1ccc(F)cc1)c1cc([N+](=O)[O-])ccc1O | 50.1% | 88.3% | 64.3% | 65.2% | 64.2% | 15.7% | 15.3% | 68.1% | 80.2% | 81.5% | 78.3% | 45.3% | 37.4% | 65.9% | 68.2% | 72.9% | 78.6% | 47.3% | – | –
CC(C)CCN(CCCNc1c2c(nc3ccccc13)CCCC2)CCC(C)C | 84.1% | 102% | 81.7% | 102% | 91% | 42.4% | 103% | 94.1% | 77.6% | 61.7% | 86.3% | 31.4% | 84.9% | 24.5% | 81.9% | 89.4% | 80.1% | 88.2% | 94.5% | –
COc1ccc(/C=N/NC(=O)Cn2c(Cc3cccc4ccccc34)nc3ccccc32)cc1 | 90.3% | 92.7% | 84.5% | 89.3% | 106% | 101% | 77.7% | 95% | 102% | 106% | 105% | 89.4% | 92.4% | 91.2% | 109% | 95.6% | 88.9% | 90.7% | 99.4% | 105%
CCCS(=O)(=O)c1nc(NC2CC2)cc(-c2ccc3c(ccn3C3CC(C)(C)NC(C)(C)C3)c2)n1 | 10% | -63% (active) | 32.5% | 7.4% (active) | -74.1% (active) | 87.6% | -64.1% (active) | -61.4% (active) | -87.3% (active) | -48.8% (active) | 8.45% (active) | -52.6% (active) | -56.3% (active) | -78.8% (active) | -87.3% (active) | -48.7% (active) | -48.9% (active) | -88.1% (active) | – | –
O=c1[nH]c2ccccc2cc1-c1nnc(Cc2ccccc2)o1 | 74.7% | 85.3% | 92.3% | 82.6% | 92.2% | 76.2% | 71.2% | 83.3% | 58.3% | 64.4% | 71.1% | 30.8% | 55.8% | 79.6% | 76.1% | 78.4% | 99.7% | 80.8% | 80% | 65.8%
COc1cc(C(=O)/C=C/c2cc(C(=O)c3cc(OC)c(OC)c(OC)c3)ccc2OC)ccc1N | -29.8% (active) | -38.7% (active) | 7.82% (active) | 43.2% | -15.6% (active) | 46.1% | -58.9% (active) | 18.5% | 10.5% | -58.8% (active) | 26.7% | 4.22% (active) | -36.1% (active) | 23.1% | -32.5% (active) | -28.1% (active) | 9.88% (active) | -53.2% (active) | -11.9% (active) | -52.9% (active)
Oc1ccc(Cl)cc1-c1cc(-c2ccc(Cl)cc2)n[nH]1 | 49.8% | 64.4% | 55.5% | 55.9% | 40.4% | 42.9% | 47.5% | 49.3% | 84.6% | 73.7% | 78.1% | 39.9% | 61.3% | 37.5% | 72.9% | 66.7% | 95.3% | 91.9% | 88.1% | 76.7%
COc1cccc(/C=C/C(=O)c2sc(Nc3ccc(O)cc3)nc2C)c1 | 92.3% | 107% | 93.5% | 107% | 105% | 107% | 24.9% | 88.2% | 80.2% | 115% | 94.9% | 79.1% | 95% | 105% | 84.6% | 61.2% | 104% | 74.5% | 85% | 95.4%
COc1cc(/C=C\c2cc(OC)c(OC)c(OC)c2)cc(N/C=C\C(=O)c2c[nH]c3ccccc23)c1OC | 60.5% | 65.5% | 80.4% | 83% | 82.6% | 48.4% | -76.9% (active) | 84.3% | -5.56% (active) | -77.2% (active) | 41.7% | -9.37% (active) | -58.2% (active) | -12% (active) | -35.3% (active) | 72% | 55.8% | -95.2% (active) | 33.4% | 52.9%
CC1=C(C#N)C(C)(C)C(C#N)=C(C)N1 | 102% | 105% | 109% | 109% | 106% | 95.6% | 104% | 101% | 105% | 115% | 106% | 99.4% | 109% | 104% | 117% | 100% | 96.1% | 99.3% | 103% | 102%
N#Cc1ncc(-c2ccc(F)c(F)c2F)c(NC2CCCCCC2)n1 | 88.1% | 93.8% | 85.7% | 82.3% | 98.9% | 65.1% | 72% | 89.3% | 87.1% | 99.8% | 95.8% | 76.8% | 131% | 67% | 77.5% | 66.6% | 97.8% | 93.7% | 81.5% | 97.8%
COc1ccc(C(=O)/C=C/c2cccc([N+](=O)[O-])c2)c(OC)c1 | 32.6% | 49.2% | 66% | 26.1% | 1.68% (active) | 67.5% | 7.28% (active) | 27.6% | -7.25% (active) | 60.2% | 25.3% | 8.25% (active) | 70.5% | 34.7% | -33.8% (active) | 25% | 35.5% | 8.09% (active) | 66.4% | 30.6%
Cc1cc(-c2ccccc2)c(C)n1Cc1ccc(Cl)cc1 | 65.8% | 71.3% | 68.1% | 55.4% | 20.8% | 54.2% | 37.5% | 33.7% | 47.8% | 38.2% | 86.6% | 13% | 59.4% | 67% | 61.4% | 58.5% | 39.7% | 39.4% | 48.4% | 17.7%
O=C(CN1CCOCC1)Nc1ccc(-c2nc3ccccc3s2)cc1 | 99.5% | 95% | 100% | 106% | 99.7% | 83.3% | 94.5% | 93.8% | 101% | 115% | 109% | 99.3% | 117% | 96.8% | 111% | 110% | 98.2% | 89.7% | 101% | 101%
